The values below come from PubChem BioAssay (NCI).

A short description of test [1]: NCI Yeast Anticancer Drug Screen. Data for the rad50 strain (AID 155).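 Further: 0% = growth of vehicle-only cultures of the same strain.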 Conditions: S. cerevisiae rad50 strain growth inhibition, stronger effect = higher value. Summed up:
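Compounds were tested on a yeast strain with an engineered DNA damage repair alteration; the reported value is growth inhibition normalised to vehicle treatment.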

A short description of test [2]: NCI Yeast Anticancer Drug Screen. Data for the mec2-1 strain (AID 157). Conditions: S. cerevisiae mec2-1 strain, stronger effect = higher value. Summed up: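 Vehicle-treated cultures served as reference for growth inhibition of compound-exposed mec2-1 yeast.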
The nature of test [3]: NCI Yeast Anticancer Drug Screen. Data for the sgs1 mgt1 strain (AID 161).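 Further: 0% = growth of cultures given vehicle only.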 Conditions: S. cerevisiae sgs1 mgt1 strain, stronger effect = higher value. An outline of the steps: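 Read-out: growth inhibition vs vehicle controls. Cells: mutant yeast strain deficient in DNA damage repair.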
Test [4] in a line: NCI Yeast Anticancer Drug Screen. Data for the cln2 rad14 strain (AID 165).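 Further: 0% = growth equal to vehicle treated cultures.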 Conditions: S. cerevisiae cln2 rad14 strain, stronger effect = higher value. An outline of the steps: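 Each compound was tested on cln2 rad14 yeast. Inhibition of growth was calculated against vehicle-exposed controls.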
Test [5] is described as follows: NCI Yeast Anticancer Drug Screen. Data for the bub3 strain (AID 167). Conditions: S. cerevisiae bub3 mutant strain, stronger effect = higher value. Summed up:
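Growth of a checkpoint-deficient yeast mutant is measured after compound exposure. Values represent inhibition relative to vehicle.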

The nature of test [6]: NCI Yeast Anticancer Drug Screen. Data for the mlh1 rad18 strain (AID 175). Conditions: S. cerevisiae mlh1 rad18 strain growth inhibition, stronger effect = higher value. An outline of the steps:
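Vehicle-treated cultures served as the reference for growth inhibition in a yeast strain carrying DNA damage repair alterations exposed to each compound.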

Setting [7] is: at 5.0 µM (retest, dose inferred, filed as 0.5).
The mark [8] stands for this setting: at 50.0 µM (retest, dose inferred, filed as 5.0).

The panel holds about 79,000 compounds, 15% with a hit somewhere; the sample as a whole holds those more often. A number with no mark means an inactive call. Activity calls are given as the source filed them. No stated cut-off is given here; in the data, active means growth inhibition above about 70%; inactive means the rest.

Regarding `COc1ccc(C2=CCC3C4CC=C5CC(O)CCC5(C)C4CCC23C)s1` (stereo not drawn), the growth inhibition in test [1] (setting [7]) is 0%; in test [1] (setting [8]), 13%; in test [1] (at 50.0 µM), 59.7%; in test [2] (setting [7]), -17%; in test [2] (setting [8]), 63%; in test [2] (at 50.0 µM), 64.1%. Moreover, the growth inhibition is -23% in test [3] (setting [7]); 82% (active) in test [3] (setting [8]); 59.6% in test [3] (at 50.0 µM); -3% in test [4] (setting [7]); 18% in test [4] (setting [8]); 53.5% in test [4] (at 50.0 µM). Besides, the growth inhibition in test [5] (setting [7]) is -1%; in test [5] (setting [8]), 30%; in test [5] (at 50.0 µM) it was 66%.
As to `Cc1sc(Cc2ccccc2)nc1-c1ccc(N=Cc2ccc(N(CCOS(C)(=O)=O)CCOS(C)(=O)=O)cc2)cc1`, the growth inhibition is 53% in test [1] (setting [7]); 95% (active) in test [1] (setting [8]); 94% (active) in test [1] (at 50.0 µM); -10% in test [2] (setting [7]); 97% (active) in test [2] (setting [8]); 97.8% (active) in test [2] (at 50.0 µM). Moreover, the growth inhibition is 32% in test [3] (setting [7]); 95% (active) in test [3] (setting [8]); 96.5% (active) in test [3] (at 50.0 µM); 38% in test [4] (setting [7]); 95% (active) in test [4] (setting [8]); 93.8% (active) in test [4] (at 50.0 µM). For the same molecule, the growth inhibition is 1% in test [5] (setting [7]); 94% (active) in test [5] (setting [8]); 91.3% (active) in test [5] (at 50.0 µM); 82% (active) in test [6] (setting [7]); 95% (active) in test [6] (setting [8]); 96.5% (active) in test [6] (at 50.0 µM).
For the molecule `C1=C(c2ccccc2)[P+](c2ccccc2)(c2ccccc2)C=C(c2ccccc2)[P+]1(c1ccccc1)c1ccccc1`, the growth inhibition in test [1] (setting [7]) is 87% (active); in test [1] (setting [8]), 98% (active); in test [1] (at 50.0 µM), 99.3% (active); in test [2] (setting [7]), 89% (active); in test [2] (setting [8]), 99% (active); in test [2] (at 50.0 µM) it was 99.7% (active). Moreover, the growth inhibition in test [3] (setting [7]) was 89% (active); in test [3] (setting [8]), 99% (active); in test [3] (at 50.0 µM), 99.2% (active); in test [4] (setting [7]), 44%; in test [4] (setting [8]), 98% (active); in test [4] (at 50.0 µM) it was 98.2% (active). The growth inhibition is 83% (active) in test [5] (setting [7]); 99% (active) in test [5] (setting [8]); 99.2% (active) in test [5] (at 50.0 µM); 83% (active) in test [6] (setting [7]); 99% (active) in test [6] (setting [8]); 99.2% (active) in test [6] (at 50.0 µM).
In the case of `O=C1c2ccccc2CC(Br)c2ccccc21` (stereo not drawn), the growth inhibition is -2% in test [1] (setting [7]); 97% (active) in test [1] (setting [8]); 97.2% (active) in test [1] (at 50.0 µM); -4% in test [2] (setting [7]); 94% (active) in test [2] (setting [8]); 27.4% in test [2] (at 50.0 µM). The growth inhibition in test [3] (setting [7]) is 3%; in test [3] (setting [8]) it was 94% (active); in test [3] (at 50.0 µM) it was 81.8% (active); in test [4] (setting [7]), -77%; in test [4] (setting [8]), 80% (active); in test [4] (at 50.0 µM), 1.7%. Moreover, the results for the growth inhibition in test [5] (setting [7]), in test [5] (setting [8]) and in test [5] (at 50.0 µM) were -10%, -3% and 42.5%, respectively.
In the case of `COc1cc2c(cc1OC)-c1nc(Nc3ccccc3)sc1CC2`, the growth inhibition was -6% in test [1] (setting [7]); 92% (active) in test [1] (setting [8]); 43.4% in test [1] (at 50.0 µM); -1% in test [2] (setting [7]); 94% (active) in test [2] (setting [8]); 86.7% (active) in test [2] (at 50.0 µM). Further, the growth inhibition was -3% in test [3] (setting [7]); 88% (active) in test [3] (setting [8]); 82% (active) in test [3] (at 50.0 µM); 5% in test [4] (setting [7]); 88% (active) in test [4] (setting [8]); 29.1% in test [4] (at 50.0 µM). The growth inhibition in test [5] (setting [7]) is 1%; in test [5] (setting [8]), 92% (active); in test [5] (at 50.0 µM), 78.5% (active); in test [6] (setting [7]), -4%; in test [6] (setting [8]), 95% (active); in test [6] (at 50.0 µM) it was 93% (active).
Consider `Nc1ccc(O)c(=O)cc1`, for which the growth inhibition in test [1] (setting [7]) was -1%; in test [1] (setting [8]) it was 1%; in test [1] (at 50.0 µM), 50.2%; in test [2] (setting [7]), -40%; in test [2] (setting [8]), 11%; in test [2] (at 50.0 µM), 45.1%. The growth inhibition in test [3] (setting [7]) was 0%; in test [3] (setting [8]), 18%; in test [3] (at 50.0 µM), 62.2%; in test [4] (setting [7]), -2%; in test [4] (setting [8]), 0%; in test [4] (at 50.0 µM) it was 25.1%. For the same molecule, the results for the growth inhibition in test [5] (setting [7]), in test [5] (setting [8]) and in test [5] (at 50.0 µM) were -8%, 4% and 76.6% (active), respectively.
With `O=C1c2cc(F)ccc2-c2c(F)cc(F)c(F)c21`, the growth inhibition in test [1] (setting [7]) is 8%; in test [1] (setting [8]), 7%; in test [1] (at 50.0 µM), 82.3% (active); in test [2] (setting [7]), 6%; in test [2] (setting [8]), 5%; in test [2] (at 50.0 µM), 55.9%. Also, the growth inhibition in test [3] (setting [7]) is 2%; in test [3] (setting [8]) it was 4%; in test [3] (at 50.0 µM), 41%; in test [4] (setting [7]), 3%; in test [4] (setting [8]) it was -6%; in test [4] (at 50.0 µM) it was 34.9%. The growth inhibition in test [5] (setting [7]) was -7%; in test [5] (setting [8]), -14%; in test [5] (at 50.0 µM), 5.95%; in test [6] (setting [7]) it was 4%; in test [6] (setting [8]), 7%; in test [6] (at 50.0 µM), 46.8%.
As for `O=C(Nc1ccc(Cl)cc1)Nc1nnc2nc(C(C(=O)c3ccc(F)cc3)c3nc4nnc(NC(=O)Nc5ccc(Cl)cc5)n4[nH]c3=O)c(=O)[nH]n12`, the growth inhibition in test [1] (setting [7]) was -11%; in test [1] (setting [8]) it was 32%; in test [1] (at 50.0 µM), 99.5% (active); in test [2] (setting [7]), -19%; in test [2] (setting [8]) it was 56%; in test [2] (at 50.0 µM) it was 99.5% (active). The growth inhibition in test [3] (setting [7]) is 4%; in test [3] (setting [8]) it was 33%; in test [3] (at 50.0 µM), 99.5% (active); in test [4] (setting [7]), -38%; in test [4] (setting [8]), 36%; in test [4] (at 50.0 µM), 99.2% (active). Besides, the growth inhibition in test [5] (setting [7]) was -26%; in test [5] (setting [8]), 48%; in test [5] (at 50.0 µM), 99% (active); in test [6] (setting [7]) it was -10%; in test [6] (setting [8]), 64%; in test [6] (at 50.0 µM), 99.5% (active).
`CSCCC(NC(=O)C(CCSC)NS(=O)(=O)Cc1ccccc1)C(=O)O` (stereo not drawn): the growth inhibition in test [1] (setting [7]) is -6%; in test [1] (setting [8]) it was -4%; in test [1] (at 50.0 µM), 98.9% (active); in test [2] (setting [7]), -4%; in test [2] (setting [8]) it was -3%; in test [2] (at 50.0 µM), 99.6% (active). Also, the growth inhibition in test [3] (setting [7]) is -6%; in test [3] (setting [8]), -6%; in test [3] (at 50.0 µM) it was 48.5%; in test [4] (setting [7]) it was -2%; in test [4] (setting [8]) it was -12%; in test [4] (at 50.0 µM), 98.7% (active). Moreover, the growth inhibition in test [5] (setting [7]) is -4%; in test [5] (setting [8]) it was -3%; in test [5] (at 50.0 µM), 99.2% (active).
In the case of `ClCc1c(-c2ccccc2)oc(-c2ccccc2)c1CCl`, the growth inhibition is 0% in test [1] (setting [7]); 49% in test [1] (setting [8]); 32.6% in test [1] (at 50.0 µM); 1% in test [2] (setting [7]); 64% in test [2] (setting [8]); 34% in test [2] (at 50.0 µM). Also, the growth inhibition is 6% in test [3] (setting [7]); 72% (active) in test [3] (setting [8]); 68.8% in test [3] (at 50.0 µM); 1% in test [4] (setting [7]); 38% in test [4] (setting [8]); 21.9% in test [4] (at 50.0 µM). The growth inhibition in test [5] (setting [7]) was 1%; in test [5] (setting [8]) it was 40%; in test [5] (at 50.0 µM), 8.25%; in test [6] (setting [7]) it was 1%; in test [6] (setting [8]), 86% (active); in test [6] (at 50.0 µM), 73.4% (active).
